# Reference: ChEMBL document CHEMBL3988442, “University of Dundee, Small-Polar-MMV Screening Library” (2021)
# For part of these data: Measured potencies and affinities stand elsewhere.
# Tests used:
# Parameters in all cases: scale not given: direction of the effect not stated beside the values
# [1] = biological target: Protein translocase subunit SecA (Escherichia coli (strain K12)) (UniProt P10408); assay: Assay to Identify E. coli SecA ATPase Inhibitors; type: functional; details: 30 µM
# [2] = biological target: T1, Ubiquitin-activating enzyme e1, putative (Leishmania donovani (strain BPK282A1)) (UniProt E9BSI1); assay: Leishmania donovani Ubiquitin Activating Enzyme (LdE1); type: functional; details: 30 µM
# T1 sequence (whole entry): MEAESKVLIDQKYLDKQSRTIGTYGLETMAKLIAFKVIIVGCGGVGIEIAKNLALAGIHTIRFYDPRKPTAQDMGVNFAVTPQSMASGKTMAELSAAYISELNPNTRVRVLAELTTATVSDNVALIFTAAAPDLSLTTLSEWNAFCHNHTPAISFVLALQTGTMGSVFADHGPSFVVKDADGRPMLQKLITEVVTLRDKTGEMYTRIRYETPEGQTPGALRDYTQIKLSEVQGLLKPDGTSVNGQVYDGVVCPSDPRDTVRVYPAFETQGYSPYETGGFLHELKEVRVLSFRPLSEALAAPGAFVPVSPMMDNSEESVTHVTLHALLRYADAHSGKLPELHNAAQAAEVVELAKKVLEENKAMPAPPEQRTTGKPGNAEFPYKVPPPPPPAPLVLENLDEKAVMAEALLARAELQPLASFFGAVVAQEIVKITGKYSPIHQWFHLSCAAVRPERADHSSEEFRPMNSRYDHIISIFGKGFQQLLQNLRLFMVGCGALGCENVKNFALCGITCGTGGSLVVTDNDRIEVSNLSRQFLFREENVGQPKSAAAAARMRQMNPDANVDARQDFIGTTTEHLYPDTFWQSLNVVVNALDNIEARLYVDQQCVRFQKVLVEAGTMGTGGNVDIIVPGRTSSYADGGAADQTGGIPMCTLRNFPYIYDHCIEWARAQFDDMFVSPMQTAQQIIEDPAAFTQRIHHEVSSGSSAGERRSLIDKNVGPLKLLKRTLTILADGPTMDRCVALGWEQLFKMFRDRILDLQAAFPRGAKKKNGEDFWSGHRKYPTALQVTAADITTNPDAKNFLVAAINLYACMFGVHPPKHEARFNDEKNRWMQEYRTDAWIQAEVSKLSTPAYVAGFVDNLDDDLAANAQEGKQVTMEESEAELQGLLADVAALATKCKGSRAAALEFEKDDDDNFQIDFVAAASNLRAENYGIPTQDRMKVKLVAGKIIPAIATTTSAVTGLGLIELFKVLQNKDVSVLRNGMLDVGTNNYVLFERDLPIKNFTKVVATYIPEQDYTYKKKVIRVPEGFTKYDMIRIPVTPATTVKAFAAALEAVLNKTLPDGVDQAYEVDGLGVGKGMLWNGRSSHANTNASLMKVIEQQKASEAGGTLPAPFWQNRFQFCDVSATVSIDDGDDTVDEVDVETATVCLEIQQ
# [3] = biological target: AMP-activated protein kinase, AMPK (Homo sapiens) (UniProt P54646+O43741+P54619+Q9UGJ0+Q9Y478+Q13131+Q9UGI9); assay: AMP-dependent Kinase enzyme assay. An in vitro enzyme assay that detects ADP turnover that is directly proportional to AMPK activity. This uses naive AMPK that is activated during the assay with MK-8722; type: functional; details: 30 µM
# [4] = biological target: Sialic acid-binding Ig-like lectin 9 (Homo sapiens) (UniProt Q9Y336); assay: Hs-Siglec9 ALPHAscreen SOP 20170721; details: 10 µM
# Sequence of Sialic acid-binding Ig-like lectin 9 (Homo sapiens) (Q9Y336 whole entry): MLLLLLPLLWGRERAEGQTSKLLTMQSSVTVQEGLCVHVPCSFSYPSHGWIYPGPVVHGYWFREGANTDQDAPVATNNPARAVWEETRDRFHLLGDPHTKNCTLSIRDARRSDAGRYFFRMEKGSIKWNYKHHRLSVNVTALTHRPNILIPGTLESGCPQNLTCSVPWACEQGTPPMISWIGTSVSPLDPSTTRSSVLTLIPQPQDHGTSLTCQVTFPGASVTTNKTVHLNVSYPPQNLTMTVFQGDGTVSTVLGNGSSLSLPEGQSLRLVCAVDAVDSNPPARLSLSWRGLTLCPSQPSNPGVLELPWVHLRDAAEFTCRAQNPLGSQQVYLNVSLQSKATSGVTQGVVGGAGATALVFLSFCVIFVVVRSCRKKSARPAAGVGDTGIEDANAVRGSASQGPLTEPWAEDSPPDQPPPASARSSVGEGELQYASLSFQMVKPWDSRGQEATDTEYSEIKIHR
# Trypanosoma cruzi = assay: Trypanosoma cruzi phosphomannomutase and mannose-1-phosphate guanylyltransferase assay; type: functional; details: 10 µM
# [5] = biological target: T2, Arginase-2, mitochondrial (Homo sapiens) (UniProt P78540); assay: in vitro enzyme assay to detect the production of urea directly proportional to the activity of Arginase II; type: functional; details: 33.3 µM; further: in the data most compounds retested in dose-response had high values
# T2 sequence (whole entry): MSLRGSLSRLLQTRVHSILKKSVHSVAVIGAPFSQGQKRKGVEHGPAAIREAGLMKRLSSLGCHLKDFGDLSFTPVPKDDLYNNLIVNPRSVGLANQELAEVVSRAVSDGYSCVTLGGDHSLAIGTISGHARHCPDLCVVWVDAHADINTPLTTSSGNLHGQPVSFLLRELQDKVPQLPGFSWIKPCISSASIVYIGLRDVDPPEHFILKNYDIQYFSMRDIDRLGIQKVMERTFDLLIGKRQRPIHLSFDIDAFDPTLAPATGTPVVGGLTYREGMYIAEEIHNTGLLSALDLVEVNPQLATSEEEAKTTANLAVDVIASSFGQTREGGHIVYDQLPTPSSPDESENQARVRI
# [6] = biological target: T3, Proteasome subunit beta (Trypanosoma cruzi) (UniProt O96673); assay: Trypanosoma cruzi proteasome chymotrypsin-like activity (TcProtChymo) assay.; further: in the data most compounds retested in dose-response had high values; type: functional; details: 9.37 µM
# T3 sequence (whole entry): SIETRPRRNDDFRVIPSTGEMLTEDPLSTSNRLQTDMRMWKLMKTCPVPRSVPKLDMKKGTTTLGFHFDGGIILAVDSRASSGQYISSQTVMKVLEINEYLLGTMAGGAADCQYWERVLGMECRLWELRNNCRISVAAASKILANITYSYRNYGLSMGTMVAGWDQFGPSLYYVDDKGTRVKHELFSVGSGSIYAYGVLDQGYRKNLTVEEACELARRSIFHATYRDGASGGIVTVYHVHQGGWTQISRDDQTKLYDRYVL
# Homo sapiens = species on record: Homo sapiens; assay: To identify inhibition of the IFN signalling (Jak-Stat) pathway via expression of an eGFP reporter gene under the control of an IFN-stimulated response element (ISRE) containing MxA promoter.; type: functional; details: 30 µM
# [7] = biological target: T4, Tyrosyl-tRNA synthetase, putative (Trypanosoma cruzi (strain CL Brener)) (UniProt Q4DSP6); assay: Trypanosoma cruzi tyrosyl tRNA synthetase (TcYRS) _High Tyrosine SOP; type: functional; details: 30 µM; further: in the data most compounds retested in dose-response had high values
# T4 sequence (whole entry): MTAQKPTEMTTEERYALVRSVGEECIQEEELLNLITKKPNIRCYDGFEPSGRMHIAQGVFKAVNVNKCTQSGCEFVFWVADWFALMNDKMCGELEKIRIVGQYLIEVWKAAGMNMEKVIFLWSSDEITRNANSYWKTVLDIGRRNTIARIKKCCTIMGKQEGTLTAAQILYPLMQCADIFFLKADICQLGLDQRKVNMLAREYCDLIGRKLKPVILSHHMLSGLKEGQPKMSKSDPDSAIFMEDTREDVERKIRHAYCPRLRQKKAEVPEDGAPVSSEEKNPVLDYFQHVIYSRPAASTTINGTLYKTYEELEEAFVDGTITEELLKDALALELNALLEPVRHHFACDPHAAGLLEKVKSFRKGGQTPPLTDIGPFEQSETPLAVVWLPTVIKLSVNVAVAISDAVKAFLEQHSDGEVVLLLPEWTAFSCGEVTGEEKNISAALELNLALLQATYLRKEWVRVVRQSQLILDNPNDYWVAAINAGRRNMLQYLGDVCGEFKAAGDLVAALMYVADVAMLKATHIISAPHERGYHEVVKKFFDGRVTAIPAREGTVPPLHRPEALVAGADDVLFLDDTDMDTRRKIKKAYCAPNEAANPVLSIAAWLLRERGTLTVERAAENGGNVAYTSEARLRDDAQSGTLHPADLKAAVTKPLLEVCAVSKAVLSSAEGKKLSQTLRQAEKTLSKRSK
# [8] = biological target: T4, Tyrosyl-tRNA synthetase, putative (Trypanosoma cruzi (strain CL Brener)); assay: Trypanosoma cruzi tyrosyl tRNA synthetase (TcYRS) SOP; type: functional; details: 30 µM
# [9] = biological target: Chromo domain-containing protein 1 (Saccharomyces cerevisiae (strain ATCC 204508 / S288c) (Baker's yeast)) (UniProt P32657); assay: ScCHD-1 Enzyme Inhibition Assay; type: functional; details: 30 µM; further: in the data most compounds retested in dose-response had high values
# Sequence of Chromo domain-containing protein 1 (Saccharomyces cerevisiae (strain ATCC 204508 / S288c) (Baker's yeast)) (P32657 whole entry, the tested form may be a part): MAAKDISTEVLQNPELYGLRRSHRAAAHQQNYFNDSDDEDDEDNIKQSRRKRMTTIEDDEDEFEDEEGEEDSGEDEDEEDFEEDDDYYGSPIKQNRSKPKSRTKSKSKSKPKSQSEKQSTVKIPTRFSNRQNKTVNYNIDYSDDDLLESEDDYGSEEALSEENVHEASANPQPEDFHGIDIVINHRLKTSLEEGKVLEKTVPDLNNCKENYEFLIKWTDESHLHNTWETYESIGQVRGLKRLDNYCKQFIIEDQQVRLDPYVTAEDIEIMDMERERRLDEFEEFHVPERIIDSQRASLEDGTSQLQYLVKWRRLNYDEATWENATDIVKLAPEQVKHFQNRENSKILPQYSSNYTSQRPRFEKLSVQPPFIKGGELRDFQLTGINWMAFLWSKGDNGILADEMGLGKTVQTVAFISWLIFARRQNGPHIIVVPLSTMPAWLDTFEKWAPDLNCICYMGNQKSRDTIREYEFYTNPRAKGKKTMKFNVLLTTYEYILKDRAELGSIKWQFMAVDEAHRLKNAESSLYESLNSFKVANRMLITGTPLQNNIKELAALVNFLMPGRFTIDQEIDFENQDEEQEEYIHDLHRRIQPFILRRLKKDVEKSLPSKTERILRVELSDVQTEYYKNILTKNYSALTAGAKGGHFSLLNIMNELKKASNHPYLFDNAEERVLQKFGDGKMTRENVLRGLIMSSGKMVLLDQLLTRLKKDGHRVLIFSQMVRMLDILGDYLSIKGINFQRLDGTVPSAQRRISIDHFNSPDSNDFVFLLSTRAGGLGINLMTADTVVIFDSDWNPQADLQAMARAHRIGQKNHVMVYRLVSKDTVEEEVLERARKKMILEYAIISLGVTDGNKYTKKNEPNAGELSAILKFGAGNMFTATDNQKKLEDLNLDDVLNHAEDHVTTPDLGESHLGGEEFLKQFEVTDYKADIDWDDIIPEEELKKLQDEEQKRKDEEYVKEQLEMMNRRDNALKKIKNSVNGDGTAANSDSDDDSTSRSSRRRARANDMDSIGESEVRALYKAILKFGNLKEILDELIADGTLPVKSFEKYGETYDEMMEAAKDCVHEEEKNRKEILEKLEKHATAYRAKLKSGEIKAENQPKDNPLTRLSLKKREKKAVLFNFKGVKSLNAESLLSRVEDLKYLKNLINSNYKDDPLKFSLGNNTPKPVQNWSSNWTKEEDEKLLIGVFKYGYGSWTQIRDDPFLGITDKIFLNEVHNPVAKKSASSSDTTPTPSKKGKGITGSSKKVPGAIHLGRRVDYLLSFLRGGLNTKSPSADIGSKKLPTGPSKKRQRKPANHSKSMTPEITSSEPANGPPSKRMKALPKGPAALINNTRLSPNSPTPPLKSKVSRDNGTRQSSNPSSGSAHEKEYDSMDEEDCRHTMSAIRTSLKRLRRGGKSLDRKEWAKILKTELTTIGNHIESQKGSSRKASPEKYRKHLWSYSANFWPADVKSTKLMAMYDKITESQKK
# Sequence of Protein translocase subunit SecA (Escherichia coli (strain K12)) (P10408 whole entry): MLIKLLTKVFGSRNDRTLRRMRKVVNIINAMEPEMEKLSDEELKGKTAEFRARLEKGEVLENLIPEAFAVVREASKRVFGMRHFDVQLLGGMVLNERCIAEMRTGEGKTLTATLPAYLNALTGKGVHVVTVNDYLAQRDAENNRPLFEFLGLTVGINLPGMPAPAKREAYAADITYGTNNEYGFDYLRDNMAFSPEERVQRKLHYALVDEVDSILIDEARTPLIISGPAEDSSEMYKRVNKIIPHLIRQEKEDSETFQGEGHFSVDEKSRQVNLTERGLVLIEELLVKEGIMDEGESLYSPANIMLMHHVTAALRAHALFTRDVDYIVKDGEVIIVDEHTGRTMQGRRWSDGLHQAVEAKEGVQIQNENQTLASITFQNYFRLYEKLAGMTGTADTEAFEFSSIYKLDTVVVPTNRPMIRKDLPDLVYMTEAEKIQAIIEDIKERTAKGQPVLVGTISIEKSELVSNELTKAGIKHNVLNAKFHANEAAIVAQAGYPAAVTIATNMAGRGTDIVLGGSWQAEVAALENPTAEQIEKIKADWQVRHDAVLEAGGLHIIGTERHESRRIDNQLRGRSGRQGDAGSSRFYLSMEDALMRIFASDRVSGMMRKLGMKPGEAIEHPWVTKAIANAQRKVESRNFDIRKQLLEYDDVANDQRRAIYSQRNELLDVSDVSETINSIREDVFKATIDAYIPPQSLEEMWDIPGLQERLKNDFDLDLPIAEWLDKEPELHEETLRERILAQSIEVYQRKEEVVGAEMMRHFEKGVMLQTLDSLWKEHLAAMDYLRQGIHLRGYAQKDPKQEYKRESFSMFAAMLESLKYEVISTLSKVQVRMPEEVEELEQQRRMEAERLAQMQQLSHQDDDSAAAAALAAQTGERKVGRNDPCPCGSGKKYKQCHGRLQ
SMILES,Percent Effect [1] [%],Percent Effect [2] [%],Percent Effect [3] [%],Percent Effect [4] [%],Percent Effect (Trypanosoma cruzi) [%],Percent Effect [5] [%],Percent Effect [6] [%],Percent Effect (Homo sapiens) [%],Percent Effect [7] [%],Percent Effect [8] [%],Percent Effect [9] [%]
CCn1nnc2cc(C(=O)N3CCCC3Cn3cc(C)cn3)ccc21 (stereo unspecified),-1.32,-5.06,-2.65,3.15,3.31,2.28,0.737,9.94,0.493,1.27,0.343
CNS(=O)(=O)c1ccc(C(=O)NC2CCc3nc(C)cn3C2)o1 (stereo unspecified),-4.88,7.89,5.73,6.53,2.26,-3.45,11,-11.5,3.43,17.1,-10.4
Cc1ccc(CN2CC(C(=O)Nc3ccccc3)C3(CCOCC3)C2)s1 (stereo unspecified),-2.15,8,-1.41,0.774,-0.579,-44.3,11.4,-5.53,3.12,25,-6.22
Cc1ccc2c(n1)N(C)CCN(C(=O)NC1CC1)C2,-5.82,-2.67,117,-1.66,-7.53,-57.2,4.96,18.6,-3.12,5,-9.39
Cc1nn(C)cc1CN1CCC(C2Nc3ccccc3S(=O)(=O)N2)CC1 (stereo unspecified),-3.36,6.76,11.9,2.59,-1.78,0.232,7.49,-1.1,6.45,14.3,-9.41
O=C(C1CCC1)N1CCN(c2snc3ccccc23)CC1,-4.56,1.27,21,-7.26,-0.718,9.25,5.83,25.3,-4.17,-12.7,-2
Cc1nnc(C(C)N2CCN(Cc3ccc4c(c3)OCO4)CC2)o1 (stereo unspecified),-8,8.11,-13.4,7.45,-4.62,-4.01,-0.36,13.3,-0.493,-8.64,2.83
CC(=O)N1CCCC1c1nnc2n1CCCCC2 (stereo unspecified),-8.8,-32.4,1.68,-1.76,-0.195,5.42,6.85,5.46,7.92,13.4,-5.77
CCOc1nnc(CN2CCC(N(C)Cc3noc(C)n3)C2)s1 (stereo unspecified),-0.236,13.2,-4.92,-14.9,-9.06,5.04,12.4,11.4,7.39,6.17,-8.06
CN(C)C1CCN(C(=O)NCc2ccc(Cn3cncn3)cc2)CC1,-4.29,-5.41,-5.16,28.9,9.85,-2.38,14.5,6.43,5.82,17.1,-10
O=C(NCc1ccc(F)cc1)N1CCC(C2OCCO2)CC1,-3.74,7.89,6.23,6.03,-1.66,-8.28,12.4,13.8,6.38,13,-4.56
CO[C@H]1CN(Cc2cccc(C#N)c2)[C@@H]2COC[C@H]12,-3.41,8,-0.964,2.51,0.965,-48.9,7.52,-21.7,5.21,22.5,-5.96
COCCn1cc2c(n1)C(CNCc1ccco1)OCC2 (stereo unspecified),-7.4,-2.7,0.854,9.04,-0.781,0.833,18,13.2,3.96,-3.66,-1.08
CCCn1c(C)c(CC(=O)N(C)CCOC)c2c1CC(C)(C)CC2=O,-3.48,5.2,0.628,11.4,6.59,-38.6,3,-27.9,6.45,8.64,-8.76
CSCC(C)(O)CNC(=O)c1ccc(Br)cc1F (stereo unspecified),-7.07,2.7,-0.438,0.101,2.25,3.23,2.15,-2.21,3.23,6.17,-3.6
COc1ccc(CCNC(=O)C2CCC(Cn3cnnn3)CC2)cc1 (stereo unspecified),-1.81,1.33,15.9,3.74,-1.38,-5.81,5.18,-2.49,5.29,2.56,-1.04
CCOc1cc(C(=O)N2CCCC(c3noc(C)n3)C2)ccn1 (stereo unspecified),-5.03,10.5,-4.05,13.6,-2.15,-1.08,2.12,-18.5,5.42,11.1,-2.64
COc1ccc(C[C@H]2CN(c3nnc(C)s3)CC[C@@H]2OC)cc1,-4.17,5.33,-2.8,-1.52,2.7,-49.6,5.81,3.46,-34.4,7.5,86.4
COc1ccc(CN(Cc2cncn2C)CC2CCCO2)c(OC)c1 (stereo unspecified),-2.55,17.6,4.23,-4.44,-0.79,0.696,20,17.5,5.38,14.3,-18.5
Cc1noc(C)c1C(=O)NCC(C)N(C)C (stereo unspecified),1.71,16.2,-3.02,-9.99,-7.71,-1.29,21.5,11.2,3.96,13.4,-3.89
CS(=O)(=O)c1ccc(CNC2CCCN(c3cccnn3)C2)cc1 (stereo unspecified),-2.48,18.2,4.4,-0.526,0.686,6.53,12.5,9.14,8.57,21.2,-19
